Where a name gives a salt, the structure may show the parent alone. ± gives the standard deviation of the averaged measurements.
test system: Danio rerio Tg(wt1b:EGFP) embryo, pronephros; experiment: pronephric angle neck segment to proximal convoluted tubule (mean of left and right), fold change vs DMSO control; higher = larger pronephric angle; details: 25 µM; exposure: 24-48 hpf
How it was run: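 Every feature is expressed as a fold change relative to the averaged DMSO-treated embryos of the same day. The exposure ran from 24 to 48 hpf at 28.5°C, with dechorionated Tg(wt1b:EGFP) zebrafish embryos in HEPES-buffered E3 containing 0.003% PTU, 0.5% DMSO and 25 μM compound. Dorsal pronephros images taken in agarose-filled 96-well plates were reduced to maximum projections, on which 16 reference points were set by hand in Fiji for a macro to compute distances and angles. Values more than 2 SD from the feature mean were not used.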

SMILES	pronephric angle neck segment
COc1ncnc(NS(=O)(=O)c2ccc(N)cc2)c1OC [Sulfadoxine]	1.02 ± 0.066
Cn1c(=O)c2c(ncn2CC(=O)O)n(C)c1=O [Acefylline]	1.02 ± 0.035
COc1ccc(C(=O)c2ccccc2O)c(O)c1 [Dioxybenzone]	1.09 ± 0.018
Cc1ccc(O)c([C@H](CCN(C(C)C)C(C)C)c2ccccc2)c1 [Tolterodine tartrate]	0.986 ± 0.044

— the supplement of paper PMC7366291
